Data reported in PubChem BioAssay AID1159580 (chemical genetic matrix, 2015).
Where “and” joins values, the source holds several entries; their conditions need not be identical. Equal entries are not always repeated. The whole screen tested about 5,500 compounds, of which about 2,000 (36%) were called active. Roughly 18% stayed inconclusive and do not appear here. No stated cut-off is given here; in the data, active means normalized growth mostly below about 0.91 (no sharp cut-off); inconclusive means no clear call, values can overlap the other calls; inactive means mostly above about 0.92. The list shows a part of the results.

Assay: chemical genetic growth profiling, strain panel (AID 1159580);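 further: tested at 20 µM; growth read once vehicle control cultures reached saturation at 30 °C; 1 = growth at the plate median or of vehicle wells; lower values mean less growth of the strain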
Settings: S. cerevisiae deletion strains, growth OD

Measured: normalized growth

CC(=O)Oc1ccc2c(c1OC(C)=O)OCC1(O)Cc3c(cc(OC(C)=O)c(OC(C)=O)c3OC(C)=O)C21 (configuration not stated)
inactive: locus YAL013W, strain DEP1, active compounds read low 1.02 | locus YAL021C, strain ccr4, active compounds read low 0.948 | locus YAL026C, strain drs2, active compounds read low 1.03 | locus YAL030W, strain snc1, active compounds read low 1.01 | locus YBL061C, strain skt5, active compounds read low 1.01 | locus YBR009C, strain hhf1, active compounds read low 1.01 | locus YBR021W, strain FUR4, active compounds read low 1.02 | locus YBR023C, strain chs3, active compounds read low 0.988 | locus YBR171W, strain sec66, active compounds read low 1.02 | locus YBR229C, strain ROT2, active compounds read low 1.01 | locus YBR231C, strain swc5, active compounds read low 0.975 | locus YBR279W, strain paf1, active compounds read low 0.99 | locus YCL011C, strain gbp2, active compounds read low 0.997 | locus YCL016C, strain dcc1, active compounds read low 0.982 | locus YCL029C, strain bik1, active compounds read low 0.978 | locus YCL061C, strain MRC1, active compounds read low 1 | locus YCL069W, strain vba3, active compounds read low 1.03 | locus YCR088W, strain abp1, active compounds read low 1.02 | locus YDL005C, strain med2, active compounds read low 1.01 | locus YDL035C, strain GPR1, active compounds read low 1.01 | locus YDL040C, strain nat1, active compounds read low 1.01 | locus YDL074C, strain BRE1, active compounds read low 0.973 | locus YDL101C, strain DUN1, active compounds read low 0.943 | locus YDL134C, strain PPH21, active compounds read low 0.997 | locus YDL185W, strain tfp1, active compounds read low 0.955 | locus YDL192W, strain arf1, active compounds read low 1.01 | locus YDR001C, strain nth1, active compounds read low 1.02 | locus YDR069C, strain doa4, active compounds read low 0.969 | locus YDR101C, strain arx1, active compounds read low 1.04 | locus YDR137W, strain rgp1, active compounds read low 1 | locus YDR159W, strain sac3, active compounds read low 1.06 | locus YDR162C, strain NBP2, active compounds read low 0.948 | locus YDR195W, strain ref2 1.01 | locus YDR297W, strain sur2, active compounds read low 1 | locus YDR318W, strain mcm21, active compounds read low 1.02 | locus YDR334W, strain swr1, active compounds read low 1.02 | locus YDR335W, strain msn5, active compounds read low 0.998 | locus YDR388W, active compounds read low 0.996 | locus YDR392W, strain spt3, active compounds read low 0.923 | locus YDR502C, strain sam2, active compounds read low 1 | locus YEL003W, strain gim4, active compounds read low 1 | locus YEL037C, strain rad23, active compounds read low 1.01 | locus YEL061C, strain CIN8 (second series), active compounds read low 1.01 | locus YER015W, strain faa2, active compounds read low 0.974 | locus YER016W, strain bim1, active compounds read low 1.02 | locus YER110C, active compounds read low 0.991 | locus YER111C, strain swi4, active compounds read low 0.999 | locus YER155C, strain BEM2 (second series), active compounds read low 1.02 | locus YER155C, strain BEM2, active compounds read low 1.02 | locus YER167W, strain BCK2, active compounds read low 1.01 | locus YFR010W, strain ubp6, active compounds read low 1.02 | locus YGL078C, strain dbp3, active compounds read low 0.983 | locus YGL086W, strain mad1, active compounds read low 0.986 | locus YGL167C, strain pmr1, active compounds read low 0.995 | locus YGL173C, strain kem1, active compounds read low 1.02 | locus YGL227W, strain vid30, active compounds read low 1.02 | locus YGL240W, strain doc1, active compounds read low 1.07 | locus YGL248W, strain PDE1, active compounds read low 0.965 | locus YGL253W, strain hxk2, active compounds read low 1.04 | locus YGR135W, strain pre9, active compounds read low 0.949 | locus YGR229C, strain SMI1, active compounds read low 1.07 | locus YGR252W, strain gcn5, active compounds read low 1.11 | locus YHR013C, strain ard1, active compounds read low 0.981 | locus YHR027C, strain rpn1, active compounds read low 1 | locus YHR030C, strain SLT2, active compounds read low 1.01 and 1.06 | locus YHR079C, strain IRE1 (second series), active compounds read low 0.987 | locus YHR079C, strain IRE1, active compounds read low 1.08 | locus YHR094C, strain hxt1, active compounds read low 1 | locus YHR129C, strain ARP1, active compounds read low 1.01 | locus YHR142W, strain chs7, active compounds read low 1 | locus YHR200W, strain rpn10, active compounds read low 0.983 | locus YIL066C, strain RNR3, active compounds read low 0.97 | locus YIL073C, strain SPO22, active compounds read low 0.794 | locus YIL125W, strain kgd1, active compounds read low 0.993 | locus YIR030C, strain dcg1, active compounds read low 0.986 | locus YJL092W, strain hpr5, active compounds read low 1.01 | locus YJL095W, strain BCK1 (second series), active compounds read low 1 | locus YJL095W, strain BCK1, active compounds read low 0.947 and 1.06 | locus YJL115W, strain asf1, active compounds read low 1.01 | locus YJL129C, strain trk1, active compounds read low 1.03 | locus YJL134W, strain LCB3, active compounds read low 1 | locus YJL154C, strain vps35, active compounds read low 1.01 | locus YJL164C, strain tpk1, active compounds read low 0.98 | locus YJL166W, strain qcr8, active compounds read low 1.01 | locus YJL168C, strain set2, active compounds read low 0.997 | locus YJL187C, strain SWE1 (second series), active compounds read low 0.873 | locus YJL187C, strain SWE1, active compounds read low 0.988 | locus YJR066W, strain TOR1, active compounds read low 1.04 | locus YKL009W, strain mrt4, active compounds read low 0.973 | locus YKL068W, active compounds read low 0.994 | locus YKL085W, strain MDH1 (second series), active compounds read low 0.976 | locus YKL085W, strain MDH1, active compounds read low 0.976 | locus YKL160W, strain elf1, active compounds read low 0.983 | locus YKL190W, strain CNB1, active compounds read low 0.987 | locus YKR001C, strain vps1, active compounds read low 1.04 | locus YKR026C, strain gcn3, active compounds read low 1.02 | locus YKR091W, strain srl3, active compounds read low 1.01 | locus YLL001W, strain dnm1, active compounds read low 0.978 | locus YLL026W, active compounds read low 1.01 | locus YLL041C, strain sdh2, active compounds read low 1.02 | locus YLR027C, strain aat2, active compounds read low 1.01 | locus YLR039C, strain RIC1, active compounds read low 1.06 | locus YLR058C, strain SHM2, active compounds read low 0.898 | locus YLR102C, strain apc9, active compounds read low 0.981 | locus YLR113W, strain HOG1, active compounds read low 1.04 | locus YLR221C, strain rsa3, active compounds read low 1.03 | locus YLR258W, strain gsy2, active compounds read low 1 | locus YLR262C, strain YPT6 (second series), active compounds read low 1 | locus YLR268W, strain sec22, active compounds read low 1.01 | locus YLR320W, strain mms22, active compounds read low 1.03 | locus YLR330W, strain CHS5, active compounds read low 1.02 | locus YLR342W, strain FKS1, active compounds read low 1 | locus YLR357W, strain rsc2, active compounds read low 1 | locus YLR370C, strain arc18, active compounds read low 1.01 | locus YLR371W, strain rom2, active compounds read low 0.997 | locus YLR384C, strain iki3, active compounds read low 1.01 | locus YLR418C, strain cdc73, active compounds read low 1.02 | locus YML016C, strain PPZ1, active compounds read low 0.972 | locus YML032C, strain rad52, active compounds read low 1 | locus YML120C, strain ndi1, active compounds read low 0.983 | locus YML124C, strain tub3, active compounds read low 0.988 | locus YMR058W, strain fet3, active compounds read low 1.02 | locus YMR078C, strain ctf18, active compounds read low 0.994 | locus YMR125W, strain sto1, active compounds read low 0.989 | locus YMR129W, active compounds read low 1.01 | locus YMR205C, strain PFK2, active compounds read low 0.974 | locus YMR223W, strain ubp8, active compounds read low 0.995 | locus YMR231W, strain pep5, active compounds read low 1.01 | locus YMR263W, strain SAP30, active compounds read low 1.01 | locus YMR307W, strain GAS1, active compounds read low 1.06 | locus YNL067W, strain RPL9B, active compounds read low 1.02 | locus YNL071W, strain lat1, active compounds read low 1 | locus YNL183C, strain NPR1, active compounds read low 1.03 | locus YNL209W, strain ssb2, active compounds read low 0.973 | locus YNL233W, strain BNI4, active compounds read low 1 | locus YNL248C, strain rpa49, active compounds read low 1.04 | locus YNL250W, strain rad50, active compounds read low 0.925 | locus YNL271C, strain bni1, active compounds read low 0.976 | locus YNL298W, strain CLA4, active compounds read low 1.01 | locus YNL307C, strain MCK1, active compounds read low 0.998 | locus YNL322C, strain KRE1 (second series), active compounds read low 1 | locus YNR049C, strain mso1, active compounds read low 1.03 | locus YNR052C, strain pop2, active compounds read low 0.988 | locus YOL006C, strain TOP1, active compounds read low 0.743 | locus YOL012C, strain htz1 0.406 | locus YOL147C, strain pex11, active compounds read low 0.999 | locus YOR001W, strain rrp6, active compounds read low 1.06 | locus YOR061W, strain CKA2, active compounds read low 0.981 | locus YOR069W, strain VPS5, active compounds read low 1 | locus YOR070C, strain gyp1, active compounds read low 1.01 | locus YOR080W, strain dia2, active compounds read low 1 | locus YOR083W, strain WHI5, active compounds read low 0.984 | locus YOR106W, strain vam3, active compounds read low 0.955 | locus YOR136W, strain idh2, active compounds read low 1.02 | locus YOR144C, strain elg1, active compounds read low 1 | locus YOR184W, strain ser1, active compounds read low 1.1 | locus YOR231W, strain MKK1, active compounds read low 1.08 | locus YOR265W, strain rbl2, active compounds read low 1.03 | locus YOR270C, strain vph1, active compounds read low 1.07 | locus YOR290C, strain snf2, active compounds read low 0.988 | locus YOR316C, strain cot1, active compounds read low 0.987 | locus YPL051W, strain arl3, active compounds read low 0.969 | locus YPL078C, strain atp4, active compounds read low 0.991 | locus YPL106C, strain sse1, active compounds read low 0.949 | locus YPL240C, strain hsp82, active compounds read low 1.01 | locus YPL241C, strain CIN2, active compounds read low 0.996 | locus YPL256C, strain CLN2, active compounds read low 1.05 | locus YPR119W, strain clb2, active compounds read low 0.996 | locus YPR141C, strain kar3, active compounds read low 0.989 | locus YPR163C, strain tif3, active compounds read low 1.01 | locus YPR167C, strain met16, active compounds read low 1.01 | strain wtn01, active compounds read low 0.992
